The source made the active and inactive calls. Calls come from the whole dose curve; as a rule, active = well fitted activation curve with a large enough effect in the repeat runs; inconclusive = weak or mixed curves; inactive = flat fitted curve, though single readings scatter.
Target: KiSS-1 receptor (Homo sapiens) (UniProt Q969F8)
Test: Human kisspeptin (KISS1R) small molecule agonists, calcium flux assay in KISS1R-HEK293 cells (AID 1920064)
Settings: KISS1R-HEK293, calcium flux fluorescence, agonist; series mostly up to 76.8 µM; activation: at the top concentration
Source text: National Center for Advancing Translational Sciences [NCATS]
Division of Preclinical Innovation [DPI]
U.S. Environmental Protection Agency [EPA]
National Institutes of Environmental Health Sciences [NIEHS]
National Toxicology Program [NTP]
U.S. Food and Drug Administration [FDA]
Kisspeptin and its receptor KISS1R play key roles in mammalian reproduction due to their involvement in the onset of puberty and control of the hypothalamic-pituitary-gonadal axis such as regulates GnRH release from the hypothalamus. The kisspeptin/KISS1R system also plays a direct role in peripheral organs (including the ovary, testis, uterus, and placenta) and is implicated in reproductive diseases such as miscarriage and polycystic ovary syndrome (PCOS). Abnormal KISS1R activity is associated with abnormal puberty, infertility, endometriosis, and hormone-dependent tumors. The KISS1 receptor (KISS1R, also called GPR54), a G-protein-coupled receptor (GPCR), acts (through phospholipase C) to increase intracellular inositol trisphosphate and then release intracellular calcium stores. Cell-based KISS1R-HEK293 assay is using HEK293 cells that have been genetically engineered to express the human KISS1R, which activity can be measured by calcium signaling. A compound/drug can activate (agonist) KISS1R that can be monitored by levels of intracellular calcium.
KISS1R-HEK293 cells developed by Codex Corp contain human KISS1R gene, which was stably integrated into HEK 293 cells. The compound activation can be detected by fluorescence intensity via calcium flux assay. This cell line has been used to screen the Tox21 10K compound library to identify agonists of KISS1R.
KISS1R-Hek293 cells were dispensed at 1500 cells/4uL/well in 1536-well black wall/clear bottom plates using a multidrop dispenser. After the assay plates were incubated at a 37 C/5% CO2 incubator for 18 hours, 4 microL of Calcium Dye Solution was added to each well. The plates were incubated at 37 C for 1 hour. And then 23 nL of compounds dissolved in DMSO, positive controls, or DMSO only was transferred to the assay plate by a pin tool station. The fluorescence intensity in the plates was measured using FDSS 7000EX kinetic plate reader with a filter set of Ex/Em=480/540 for 3 min at 1 sec intervals. Each test compound was measured at 15 concentrations and in triplicates.
% is set by controls: 0 for no effect and ±100 for the full control effect.

KiSS-1 receptor (Homo sapiens), sequence (Q969F8 whole entry, looked up): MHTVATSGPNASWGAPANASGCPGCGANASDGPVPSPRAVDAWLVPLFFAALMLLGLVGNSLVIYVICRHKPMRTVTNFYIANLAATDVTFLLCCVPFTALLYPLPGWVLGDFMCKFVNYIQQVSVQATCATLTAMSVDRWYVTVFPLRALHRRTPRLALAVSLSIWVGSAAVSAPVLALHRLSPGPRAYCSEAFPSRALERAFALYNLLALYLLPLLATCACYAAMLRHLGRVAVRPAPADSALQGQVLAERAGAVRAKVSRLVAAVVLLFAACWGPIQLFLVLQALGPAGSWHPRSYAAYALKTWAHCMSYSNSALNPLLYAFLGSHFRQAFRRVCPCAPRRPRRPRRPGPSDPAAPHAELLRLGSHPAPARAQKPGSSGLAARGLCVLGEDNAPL

Structure (SMILES)	activation
Nc1cc(C(=O)O)c(O)c(S(=O)(=O)O)c1	-0.202% (inactive)
O=C(Nc1ccccc1)c1cc([N+](=O)[O-])ccc1Cl	0.43% (inactive)
C=CCn1c(=O)n(CC=C)c(=O)n(CC=C)c1=O	2.02% (inactive)
CCCOc1ccccc1-c1nc2n[nH]nc2c(=O)[nH]1	-0.841% [at 35.3 µM] (inactive)
CCOc1nc(F)cc2nc(S(=O)(=O)Nc3c(Cl)cccc3C(=O)OC)nn12	-2.43% (inactive)
Cc1cccc(C)n1	-3.84% (inactive)
Cc1cc(=O)oc2cc(O[C@@H]3SC[C@@H](O)[C@H](O)[C@H]3O)ccc12	-0.888% [at 35.3 µM] (inactive)
Nc1ncnc2c1ncn2[C@@H]1O[C@H](CO)[C@@H](O)[C@H]1O	0.32% [at 35.3 µM] (inactive)
Cc1cccc(C)c1OCC(=O)N[C@@H](Cc1ccccc1)[C@@H](O)C[C@H](Cc1ccccc1)NC(=O)[C@H](C(C)C)N1CCCNC1=O	-0.322% [at 35.3 µM] (inactive)
CCOc1cc(OCC)c(C(C)=O)cc1OCC	-0.779% (inactive)
CC(=O)c1c(C)cc(C(C)(C)C)cc1C	0.743% (inactive)
Cc1cccc(C(=O)O)c1[N+](=O)[O-]	0.0162% (inactive)
O=C(OCCN1CCOCC1)c1cccnc1Nc1cccc(C(F)(F)F)c1	-0.138% [at 35.3 µM] (inactive)
O=C(CCCl)NCc1ccccc1	-1.33% [at 35.3 µM] (inactive)
COc1cc2nc(Cl)nc(N)c2cc1OC	-1.22% [at 35.3 µM] (inactive)
COC(=O)CS	1.36% (inactive)
CC(C)(C)C1(CCc2ccc(Cl)cc2)CO1 (stereo not given)	0.954% (inactive)
CC(C)(C)c1n[nH]c(=S)n(N)c1=O	-2.16% (inactive)
CCCCCCCCCCCCN1CCOCC1	1.1% (inactive)
CCCCCCCCCCC(=O)O	0.931% (inactive)

Structure (SMILES)	activation
OCCN1C[C@H](O)[C@@H](O)[C@H](O)[C@H]1CO	3.3% [at 35.3 µM] (inactive)
N[C@H](C(=O)O)[C@@H](O)c1ccc(O)c(O)c1	-1.15% [at 35.3 µM] (inactive)
OC1CCCc2ccccc21 (stereo not given)	-2.12% (inactive)
N=C1N=C(N)c2ccccc21	-0.0735% (inactive)
Cc1cc(O)ccc1N	-3.97% (inactive)
COc1ccc2c(c1)c(CC(=O)OCC(=O)O)c(C)n2C(=O)c1ccc(Cl)cc1	-1.22% [at 35.3 µM] (inactive)
CC(O)c1ccccc1 (stereo not given)	-0.554% (inactive)
C[C@H]1O[C@H](O[C@H]2[C@H](O)[C@@H](O)[C@@H](O[C@H]3[C@H](O)[C@@H](O)[C@H](O)O[C@@H]3CO)O[C@@H]2CO)[C@H](O)[C@@H](O)[C@@H]1N[C@H]1C=C(CO)[C@@H](O)[C@H](O)[C@H]1O	-0.102% [at 35.3 µM] (inactive)
CC(C)C[P+](C)(CC(C)C)CC(C)C	1.81% (inactive)
Cc1cc(=O)oc2cc(O)cc(O)c12	-1.22% (inactive)
O=C(O)c1cc(O)c2c(c1)C(=O)c1cccc(O)c1C2=O	-0.877% (inactive)
O=C(c1ccc(O)cc1)c1ccc(O)cc1	2.79% (inactive)
CC(=O)NO	1.59% [at 35.3 µM] (inactive)
CCNC(=O)NCCCOc1cccc(CN2CCCCC2)c1	-2.29% [at 35.3 µM] (inactive)
CC(=O)OC(C)=O	0.714% (inactive)
ON=C1CCCC1	-0.354% (inactive)
Cc1ccsc1/C=C/C1=NCCCN1C	2.16% [at 35.3 µM] (inactive)
CCCCCc1ccc(Cl)cc1	-2.24% (inactive)
CC[C@@H](N)CO	-3.87% (inactive)
O=C(O)CNC(=O)c1ccc([N+](=O)[O-])cc1	0.832% (inactive)
